Legend:
Assay in all cases: log2 ratio of Biotin-Ahx-Ub-VS probe labelling (fragment/DMSO); higher = less target engagement (more negative = stronger competition), active = hit call of the paper (q ≤ 0.05, log2 ratio ≤ -1)
Details in all cases: compound concentration: 200 uM; treatment time: 3 h
USP42 = biological target: T1, USP42 (UniProt Q9H9J4)
T1 sequence (whole entry): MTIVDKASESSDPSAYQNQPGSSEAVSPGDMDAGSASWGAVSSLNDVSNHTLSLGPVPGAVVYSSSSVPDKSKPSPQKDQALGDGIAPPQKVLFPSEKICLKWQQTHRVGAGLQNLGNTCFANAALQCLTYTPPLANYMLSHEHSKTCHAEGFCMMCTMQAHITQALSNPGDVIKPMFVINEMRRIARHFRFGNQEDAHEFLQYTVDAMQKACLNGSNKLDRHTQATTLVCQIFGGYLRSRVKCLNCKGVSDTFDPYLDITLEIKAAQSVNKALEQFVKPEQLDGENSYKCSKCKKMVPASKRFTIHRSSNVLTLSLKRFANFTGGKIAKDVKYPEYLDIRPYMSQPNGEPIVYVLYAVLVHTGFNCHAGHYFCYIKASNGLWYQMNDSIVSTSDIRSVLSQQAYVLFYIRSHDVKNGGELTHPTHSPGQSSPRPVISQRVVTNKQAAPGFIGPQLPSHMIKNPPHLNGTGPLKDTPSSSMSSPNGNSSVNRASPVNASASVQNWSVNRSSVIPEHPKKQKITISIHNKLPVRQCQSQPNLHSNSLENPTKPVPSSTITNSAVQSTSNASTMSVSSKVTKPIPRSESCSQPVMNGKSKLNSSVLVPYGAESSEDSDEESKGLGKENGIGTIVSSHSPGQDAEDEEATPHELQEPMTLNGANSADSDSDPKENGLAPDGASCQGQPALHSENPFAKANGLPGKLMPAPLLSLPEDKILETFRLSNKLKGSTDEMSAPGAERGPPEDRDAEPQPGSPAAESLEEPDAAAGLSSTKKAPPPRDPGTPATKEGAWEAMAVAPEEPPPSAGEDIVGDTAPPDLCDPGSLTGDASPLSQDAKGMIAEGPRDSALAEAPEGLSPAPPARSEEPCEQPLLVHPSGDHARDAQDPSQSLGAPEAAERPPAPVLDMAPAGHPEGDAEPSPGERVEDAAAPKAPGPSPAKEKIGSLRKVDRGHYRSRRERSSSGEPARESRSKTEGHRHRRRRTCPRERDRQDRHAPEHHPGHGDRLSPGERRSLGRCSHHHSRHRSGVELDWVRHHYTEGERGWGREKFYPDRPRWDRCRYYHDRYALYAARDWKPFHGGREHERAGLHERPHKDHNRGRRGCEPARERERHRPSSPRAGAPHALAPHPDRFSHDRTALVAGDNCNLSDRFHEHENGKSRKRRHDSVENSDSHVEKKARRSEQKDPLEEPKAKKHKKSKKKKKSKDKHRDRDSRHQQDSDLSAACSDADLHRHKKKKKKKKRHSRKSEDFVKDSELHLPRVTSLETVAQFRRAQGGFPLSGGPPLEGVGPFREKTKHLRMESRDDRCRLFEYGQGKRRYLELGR
Procedure, shortened: (§1)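 HEK293T lysate, 495 µg per sample in Tris/CHAPS/IGEPAL buffer with protease inhibitors, was treated in triplicate with fragment at 200 µM or vehicle for 3 h and then with Biotin-Ahx-Ub-VS at 0.5 µM final for 1 h. Labelled DUBs were NeutrAvidin-enriched, digested with LysC and trypsin, and run by diaPASEF LC-MS/MS. Spectronaut label-free quantities were global-median-normalised, and values are average log2 fragment/vehicle ratios by unpaired t-test on proteins with ≥2 unique peptides.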

USP46 = USP46 (UniProt P62068)
Procedure, shortened: as §1

USP47 = biological target: T2, USP47 (UniProt Q96K76)
T2 sequence (whole entry): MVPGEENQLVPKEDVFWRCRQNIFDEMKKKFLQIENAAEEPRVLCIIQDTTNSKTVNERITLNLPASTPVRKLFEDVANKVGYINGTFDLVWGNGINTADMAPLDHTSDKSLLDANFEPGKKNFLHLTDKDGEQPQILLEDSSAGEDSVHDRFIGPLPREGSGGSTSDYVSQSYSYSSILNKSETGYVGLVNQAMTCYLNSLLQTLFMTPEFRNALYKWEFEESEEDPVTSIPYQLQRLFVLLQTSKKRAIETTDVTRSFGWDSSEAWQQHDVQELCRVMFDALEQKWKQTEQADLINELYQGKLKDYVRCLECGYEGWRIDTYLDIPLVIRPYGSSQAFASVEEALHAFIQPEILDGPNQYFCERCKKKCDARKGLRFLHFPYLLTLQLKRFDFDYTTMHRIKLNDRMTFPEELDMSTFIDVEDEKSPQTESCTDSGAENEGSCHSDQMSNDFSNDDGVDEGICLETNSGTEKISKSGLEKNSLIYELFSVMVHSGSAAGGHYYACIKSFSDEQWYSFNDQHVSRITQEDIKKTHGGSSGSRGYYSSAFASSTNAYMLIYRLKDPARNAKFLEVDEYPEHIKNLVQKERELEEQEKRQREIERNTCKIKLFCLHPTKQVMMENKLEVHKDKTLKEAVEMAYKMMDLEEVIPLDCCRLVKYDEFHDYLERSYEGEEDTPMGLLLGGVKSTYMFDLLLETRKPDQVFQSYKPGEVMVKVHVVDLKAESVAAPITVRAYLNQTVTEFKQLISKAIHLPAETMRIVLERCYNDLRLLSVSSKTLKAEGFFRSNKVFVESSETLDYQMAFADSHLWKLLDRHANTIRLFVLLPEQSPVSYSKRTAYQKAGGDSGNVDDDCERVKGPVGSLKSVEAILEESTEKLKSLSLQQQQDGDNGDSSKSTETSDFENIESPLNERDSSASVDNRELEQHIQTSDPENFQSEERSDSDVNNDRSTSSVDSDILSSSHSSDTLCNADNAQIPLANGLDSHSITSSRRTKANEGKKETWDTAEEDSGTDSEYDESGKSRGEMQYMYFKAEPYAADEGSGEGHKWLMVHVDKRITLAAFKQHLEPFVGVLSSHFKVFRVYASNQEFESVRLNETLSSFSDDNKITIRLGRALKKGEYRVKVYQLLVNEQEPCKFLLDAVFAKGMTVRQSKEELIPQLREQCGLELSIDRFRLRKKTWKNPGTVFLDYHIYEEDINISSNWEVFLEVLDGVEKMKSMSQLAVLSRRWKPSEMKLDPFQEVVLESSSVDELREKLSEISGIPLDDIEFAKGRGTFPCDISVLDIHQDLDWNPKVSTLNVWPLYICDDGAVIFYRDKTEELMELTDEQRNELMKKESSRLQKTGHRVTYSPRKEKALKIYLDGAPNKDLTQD
Procedure, shortened: as §1

USP48 = biological target: T3, USP48 (UniProt Q86UV5)
T3 sequence (whole entry): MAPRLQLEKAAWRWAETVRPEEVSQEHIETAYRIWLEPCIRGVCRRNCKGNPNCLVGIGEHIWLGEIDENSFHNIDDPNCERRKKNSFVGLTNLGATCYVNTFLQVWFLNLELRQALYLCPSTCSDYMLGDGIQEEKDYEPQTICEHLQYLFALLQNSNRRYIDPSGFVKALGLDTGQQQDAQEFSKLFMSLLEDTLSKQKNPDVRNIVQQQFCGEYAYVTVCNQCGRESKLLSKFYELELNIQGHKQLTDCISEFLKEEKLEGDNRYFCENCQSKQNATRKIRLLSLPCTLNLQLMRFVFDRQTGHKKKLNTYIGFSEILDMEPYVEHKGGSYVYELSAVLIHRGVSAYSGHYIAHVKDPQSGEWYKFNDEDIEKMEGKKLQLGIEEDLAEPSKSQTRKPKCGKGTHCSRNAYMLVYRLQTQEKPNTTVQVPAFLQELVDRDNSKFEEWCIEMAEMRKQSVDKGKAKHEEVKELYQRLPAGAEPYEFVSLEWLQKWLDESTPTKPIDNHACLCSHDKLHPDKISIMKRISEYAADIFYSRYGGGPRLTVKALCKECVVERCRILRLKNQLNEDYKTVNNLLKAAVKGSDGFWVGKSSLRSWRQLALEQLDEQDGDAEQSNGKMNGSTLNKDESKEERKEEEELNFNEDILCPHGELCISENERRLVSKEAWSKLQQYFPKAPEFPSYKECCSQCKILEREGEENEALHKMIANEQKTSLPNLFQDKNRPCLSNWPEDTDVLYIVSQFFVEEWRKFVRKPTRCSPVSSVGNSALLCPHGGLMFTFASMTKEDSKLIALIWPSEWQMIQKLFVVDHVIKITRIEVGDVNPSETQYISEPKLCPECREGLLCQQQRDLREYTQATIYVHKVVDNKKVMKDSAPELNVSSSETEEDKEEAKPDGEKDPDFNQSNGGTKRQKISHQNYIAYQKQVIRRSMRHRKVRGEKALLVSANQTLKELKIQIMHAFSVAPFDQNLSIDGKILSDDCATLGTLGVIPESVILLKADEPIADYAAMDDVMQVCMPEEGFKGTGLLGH
Procedure, shortened: as §1

USP5 = biological target: T4, USP5 (UniProt P45974)
T4 sequence (whole entry): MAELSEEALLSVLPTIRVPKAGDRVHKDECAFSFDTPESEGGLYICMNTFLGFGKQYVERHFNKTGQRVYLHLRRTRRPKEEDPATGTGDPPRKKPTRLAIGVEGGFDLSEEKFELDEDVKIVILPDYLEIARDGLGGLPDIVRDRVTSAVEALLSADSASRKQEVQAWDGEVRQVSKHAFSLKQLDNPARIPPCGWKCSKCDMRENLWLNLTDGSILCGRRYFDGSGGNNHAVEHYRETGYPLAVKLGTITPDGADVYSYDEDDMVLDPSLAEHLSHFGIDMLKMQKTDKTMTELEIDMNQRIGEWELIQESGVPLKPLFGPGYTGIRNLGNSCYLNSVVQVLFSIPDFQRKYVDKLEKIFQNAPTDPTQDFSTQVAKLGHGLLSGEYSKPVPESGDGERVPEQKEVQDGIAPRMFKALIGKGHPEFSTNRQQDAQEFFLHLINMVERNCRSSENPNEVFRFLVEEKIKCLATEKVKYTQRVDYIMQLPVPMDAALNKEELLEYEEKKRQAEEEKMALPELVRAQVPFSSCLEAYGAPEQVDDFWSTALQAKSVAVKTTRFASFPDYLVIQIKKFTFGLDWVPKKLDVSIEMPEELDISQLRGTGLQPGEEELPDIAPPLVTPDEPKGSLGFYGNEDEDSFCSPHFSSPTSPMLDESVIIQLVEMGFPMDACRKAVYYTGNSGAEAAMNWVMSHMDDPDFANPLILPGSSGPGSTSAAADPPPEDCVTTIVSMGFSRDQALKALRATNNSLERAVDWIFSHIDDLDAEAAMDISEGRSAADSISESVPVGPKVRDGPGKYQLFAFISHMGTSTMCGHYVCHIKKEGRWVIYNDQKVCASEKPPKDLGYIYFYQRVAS
Procedure, shortened: as §1

USP54 = USP54 (UniProt Q70EL1)
Procedure, shortened: as §1

USP7 = USP7 (UniProt Q93009)
Procedure, shortened: as §1

USP8 = biological target: T5, USP8 (UniProt P40818)
T5 sequence (whole entry): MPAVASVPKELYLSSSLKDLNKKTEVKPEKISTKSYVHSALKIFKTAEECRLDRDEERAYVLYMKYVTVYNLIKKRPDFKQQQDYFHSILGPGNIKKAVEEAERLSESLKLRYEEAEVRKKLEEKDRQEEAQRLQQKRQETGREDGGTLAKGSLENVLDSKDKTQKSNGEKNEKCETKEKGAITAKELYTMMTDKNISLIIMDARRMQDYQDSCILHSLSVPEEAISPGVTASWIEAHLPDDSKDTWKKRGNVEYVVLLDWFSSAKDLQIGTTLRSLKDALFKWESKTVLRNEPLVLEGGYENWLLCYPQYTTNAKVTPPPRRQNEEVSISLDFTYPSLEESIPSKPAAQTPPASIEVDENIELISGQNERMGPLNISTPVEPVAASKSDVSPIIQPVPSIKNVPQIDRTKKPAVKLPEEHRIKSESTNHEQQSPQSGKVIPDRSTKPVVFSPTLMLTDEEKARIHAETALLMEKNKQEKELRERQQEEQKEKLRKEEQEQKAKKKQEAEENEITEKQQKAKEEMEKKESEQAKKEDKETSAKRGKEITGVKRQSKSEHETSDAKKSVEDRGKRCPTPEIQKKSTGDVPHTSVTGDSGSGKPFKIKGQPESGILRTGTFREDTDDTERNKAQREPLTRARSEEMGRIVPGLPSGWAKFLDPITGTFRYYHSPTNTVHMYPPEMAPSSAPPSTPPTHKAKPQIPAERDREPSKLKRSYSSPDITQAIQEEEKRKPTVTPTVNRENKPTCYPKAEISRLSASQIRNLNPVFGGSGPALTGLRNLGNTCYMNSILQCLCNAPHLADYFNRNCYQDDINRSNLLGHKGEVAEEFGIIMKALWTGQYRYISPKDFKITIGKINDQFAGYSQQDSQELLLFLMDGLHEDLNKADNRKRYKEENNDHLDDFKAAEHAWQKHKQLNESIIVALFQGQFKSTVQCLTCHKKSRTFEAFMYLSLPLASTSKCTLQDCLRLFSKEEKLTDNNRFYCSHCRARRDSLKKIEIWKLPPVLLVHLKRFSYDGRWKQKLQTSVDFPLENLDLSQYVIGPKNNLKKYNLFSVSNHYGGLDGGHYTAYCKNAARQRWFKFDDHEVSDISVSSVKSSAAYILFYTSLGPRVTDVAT
Procedure, shortened: as §1

USP9X = USP9X (UniProt Q93008)
Procedure, shortened: as §1

UniProt O00487 = biological target: UniProt O00487
Procedure, shortened: as §1

Measured: log2 ratio of Biotin-Ahx-Ub-VS probe labelling

Sequence of UniProt O00487 (O00487 whole entry): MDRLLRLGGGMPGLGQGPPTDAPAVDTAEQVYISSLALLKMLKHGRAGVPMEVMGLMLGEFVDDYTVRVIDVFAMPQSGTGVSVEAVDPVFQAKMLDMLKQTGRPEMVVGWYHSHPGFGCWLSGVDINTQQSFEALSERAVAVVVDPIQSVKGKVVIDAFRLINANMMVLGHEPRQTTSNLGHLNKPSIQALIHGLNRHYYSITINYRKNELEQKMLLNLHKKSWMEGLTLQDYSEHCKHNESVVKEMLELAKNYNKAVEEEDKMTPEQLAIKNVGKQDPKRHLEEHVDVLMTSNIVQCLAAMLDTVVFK
Sequence of USP7 (Q93009 whole entry, looked up): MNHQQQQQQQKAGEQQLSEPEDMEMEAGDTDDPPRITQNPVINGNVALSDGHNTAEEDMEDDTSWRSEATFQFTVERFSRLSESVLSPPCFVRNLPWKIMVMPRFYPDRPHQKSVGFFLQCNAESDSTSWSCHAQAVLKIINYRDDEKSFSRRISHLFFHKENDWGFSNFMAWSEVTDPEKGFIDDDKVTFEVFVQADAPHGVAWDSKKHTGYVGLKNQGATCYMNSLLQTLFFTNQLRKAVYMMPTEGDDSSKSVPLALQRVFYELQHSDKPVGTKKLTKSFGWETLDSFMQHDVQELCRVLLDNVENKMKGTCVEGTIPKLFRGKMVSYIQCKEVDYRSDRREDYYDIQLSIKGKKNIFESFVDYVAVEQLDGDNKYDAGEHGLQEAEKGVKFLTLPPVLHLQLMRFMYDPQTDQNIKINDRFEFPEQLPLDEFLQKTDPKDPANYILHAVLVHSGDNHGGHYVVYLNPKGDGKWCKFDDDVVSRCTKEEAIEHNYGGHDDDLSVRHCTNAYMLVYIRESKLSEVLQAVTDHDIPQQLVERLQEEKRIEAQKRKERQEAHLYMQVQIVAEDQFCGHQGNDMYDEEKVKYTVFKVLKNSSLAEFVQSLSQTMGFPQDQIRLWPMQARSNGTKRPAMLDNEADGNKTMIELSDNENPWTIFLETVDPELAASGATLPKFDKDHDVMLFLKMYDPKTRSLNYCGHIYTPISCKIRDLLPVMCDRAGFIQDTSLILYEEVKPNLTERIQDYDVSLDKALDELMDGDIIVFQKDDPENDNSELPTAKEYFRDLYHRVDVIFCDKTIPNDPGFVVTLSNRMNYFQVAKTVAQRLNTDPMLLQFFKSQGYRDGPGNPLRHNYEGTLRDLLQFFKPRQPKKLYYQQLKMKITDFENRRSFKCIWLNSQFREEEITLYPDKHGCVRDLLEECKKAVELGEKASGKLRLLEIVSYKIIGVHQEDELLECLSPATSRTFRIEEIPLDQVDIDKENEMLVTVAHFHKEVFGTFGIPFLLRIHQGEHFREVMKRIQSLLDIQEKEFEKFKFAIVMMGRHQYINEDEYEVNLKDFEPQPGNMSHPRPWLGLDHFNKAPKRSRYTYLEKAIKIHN
Sequence of USP9X (Q93008 whole entry): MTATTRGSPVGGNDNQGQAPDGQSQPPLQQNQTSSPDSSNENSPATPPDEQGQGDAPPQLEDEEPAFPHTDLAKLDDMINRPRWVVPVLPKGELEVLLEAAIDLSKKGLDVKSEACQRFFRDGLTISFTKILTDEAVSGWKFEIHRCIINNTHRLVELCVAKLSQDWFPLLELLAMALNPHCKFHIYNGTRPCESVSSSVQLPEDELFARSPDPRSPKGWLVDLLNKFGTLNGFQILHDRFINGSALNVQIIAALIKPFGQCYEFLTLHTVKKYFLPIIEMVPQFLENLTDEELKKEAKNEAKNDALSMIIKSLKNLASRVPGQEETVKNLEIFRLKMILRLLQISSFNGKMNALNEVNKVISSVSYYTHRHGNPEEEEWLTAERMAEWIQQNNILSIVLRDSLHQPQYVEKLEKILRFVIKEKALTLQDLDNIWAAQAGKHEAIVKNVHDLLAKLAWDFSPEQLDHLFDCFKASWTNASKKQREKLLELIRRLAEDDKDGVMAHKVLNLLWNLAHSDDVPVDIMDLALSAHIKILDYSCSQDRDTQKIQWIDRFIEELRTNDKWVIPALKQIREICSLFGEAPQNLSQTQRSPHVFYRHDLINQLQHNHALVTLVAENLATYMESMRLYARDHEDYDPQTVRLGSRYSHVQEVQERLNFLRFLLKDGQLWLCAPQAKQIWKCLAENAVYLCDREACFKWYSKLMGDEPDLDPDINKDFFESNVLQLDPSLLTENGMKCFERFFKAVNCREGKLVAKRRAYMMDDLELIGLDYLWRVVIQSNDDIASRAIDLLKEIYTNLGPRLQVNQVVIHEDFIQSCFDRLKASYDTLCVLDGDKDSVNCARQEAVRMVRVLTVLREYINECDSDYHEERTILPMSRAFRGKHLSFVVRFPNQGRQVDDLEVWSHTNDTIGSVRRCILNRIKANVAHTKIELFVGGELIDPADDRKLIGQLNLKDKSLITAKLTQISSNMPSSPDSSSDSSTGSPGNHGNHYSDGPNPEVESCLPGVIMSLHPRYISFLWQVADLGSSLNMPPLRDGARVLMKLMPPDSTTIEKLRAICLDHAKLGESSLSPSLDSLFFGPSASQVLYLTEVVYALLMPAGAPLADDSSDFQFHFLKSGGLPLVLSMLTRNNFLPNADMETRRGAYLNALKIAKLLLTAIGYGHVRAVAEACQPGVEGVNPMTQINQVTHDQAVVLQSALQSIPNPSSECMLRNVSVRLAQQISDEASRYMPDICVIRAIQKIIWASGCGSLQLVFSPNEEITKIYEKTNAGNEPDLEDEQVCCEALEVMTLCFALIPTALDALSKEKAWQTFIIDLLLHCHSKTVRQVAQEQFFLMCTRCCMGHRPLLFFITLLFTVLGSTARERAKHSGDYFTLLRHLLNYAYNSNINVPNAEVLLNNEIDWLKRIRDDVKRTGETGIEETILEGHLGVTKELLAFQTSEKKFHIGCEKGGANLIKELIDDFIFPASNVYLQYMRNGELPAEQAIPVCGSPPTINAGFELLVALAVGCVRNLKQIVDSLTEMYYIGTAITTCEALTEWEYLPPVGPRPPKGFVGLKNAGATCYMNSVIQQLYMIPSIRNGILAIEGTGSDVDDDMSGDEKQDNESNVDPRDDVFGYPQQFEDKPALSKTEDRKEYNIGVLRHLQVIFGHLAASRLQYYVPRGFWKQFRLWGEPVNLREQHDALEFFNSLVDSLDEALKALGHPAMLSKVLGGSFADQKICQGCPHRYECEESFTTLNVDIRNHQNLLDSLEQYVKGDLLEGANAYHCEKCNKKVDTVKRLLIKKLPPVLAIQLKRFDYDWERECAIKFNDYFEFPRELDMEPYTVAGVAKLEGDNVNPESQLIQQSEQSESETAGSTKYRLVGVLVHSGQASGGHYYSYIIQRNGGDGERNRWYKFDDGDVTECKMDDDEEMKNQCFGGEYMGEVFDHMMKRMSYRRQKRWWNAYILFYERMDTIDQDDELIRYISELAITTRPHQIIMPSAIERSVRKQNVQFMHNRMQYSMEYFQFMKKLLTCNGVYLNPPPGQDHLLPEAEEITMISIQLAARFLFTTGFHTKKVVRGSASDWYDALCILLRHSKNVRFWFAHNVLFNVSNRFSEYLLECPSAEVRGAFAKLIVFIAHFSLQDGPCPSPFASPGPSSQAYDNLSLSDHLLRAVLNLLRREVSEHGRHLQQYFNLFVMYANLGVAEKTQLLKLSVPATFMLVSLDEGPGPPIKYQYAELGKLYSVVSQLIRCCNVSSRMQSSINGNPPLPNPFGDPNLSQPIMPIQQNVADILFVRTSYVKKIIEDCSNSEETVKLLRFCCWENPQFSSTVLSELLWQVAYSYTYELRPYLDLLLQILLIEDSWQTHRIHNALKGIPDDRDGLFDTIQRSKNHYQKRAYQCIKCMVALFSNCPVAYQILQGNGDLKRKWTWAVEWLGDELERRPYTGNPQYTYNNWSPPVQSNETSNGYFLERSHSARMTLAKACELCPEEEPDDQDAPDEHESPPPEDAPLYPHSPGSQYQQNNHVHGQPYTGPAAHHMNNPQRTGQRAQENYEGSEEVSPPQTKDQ
Sequence of USP46 (P62068 whole entry): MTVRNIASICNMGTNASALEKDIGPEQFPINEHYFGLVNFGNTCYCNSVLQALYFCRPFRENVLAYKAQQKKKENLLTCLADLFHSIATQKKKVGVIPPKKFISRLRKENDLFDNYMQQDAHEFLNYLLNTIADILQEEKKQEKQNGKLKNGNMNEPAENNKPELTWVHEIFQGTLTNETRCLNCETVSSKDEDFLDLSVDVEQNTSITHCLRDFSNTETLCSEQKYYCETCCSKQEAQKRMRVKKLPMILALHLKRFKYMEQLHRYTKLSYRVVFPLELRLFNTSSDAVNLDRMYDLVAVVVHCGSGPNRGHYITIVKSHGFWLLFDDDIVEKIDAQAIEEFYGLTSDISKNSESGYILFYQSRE

O=C(CCl)NC1CCCCNC1=O (stereo not given)
inactive: USP42 0.0716 | USP46 -0.113 | USP47 -0.161 | USP48 -0.154 | USP5 -0.327 | USP54 0.114 | USP7 -0.264 | USP8 -0.134 | USP9X -0.297 | UniProt O00487 -0.13

Source: the supplement of paper PMC11732987, “Enantioselective OTUD7B fragment discovery through chemoproteomics screening and high-throughput optimisation” (Communications Chemistry, 2025)
